# Experimental data published in PubChem BioAssay (NCI).
# Compounds without any hit were thinned out: in the full panel of roughly 83,000, 20% have a hit.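 How to read the values: 0–100, growth inhibition (40 = 60% inhibited); 0, no net growth; -100 to 0, cell death (-40 = 40% of starting cells died; -100 = all dead).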 Active and inactive are the calls of the source.
# Test system: LOX IMVI melanoma
# Test: NCI-60 one-dose screen, 48 h (100 = growth as untreated, 0 = no growth, -100 = all killed)
# Settings: 10 µM unless noted
# Experimental: Growth inhibition of the LOX IMVI human tumor cell line is measured as a screen for anti-cancer activity. Cells are grown in 96 well plates and exposed to the test compound for 48 hours. Compounds are tested at a single concentration, which is 10^-5 M for most compounds. The reported endpoint is percent growth (GI% or GIPRCNT), where numbers from 0 - 100% represent growth inhibition, and numbers from -100% - 0 represent cell death. For example, a value of 40 represents 60% growth inhibition. A value of 0 means no net growth occurred over the course of the experiment. A value of -40 indicates 40% of cells at the beginning of the experiment died by the end of the experiment. A value of -100 means all cells are dead at the end of the experiment.
# NCI-60 Human Tumor Cell Lines Screen was performed using the standard one-dose NCI protocol, which is described in more detail at https://dtp.cancer.gov/discovery_development/nci-60/default.htm.
# Compounds with GIPRCNT values below 10 were considered active. Activity score was based on GIPRCNT using the following formula: […]
# Score is 0 for GIPRCNT values of 100 or above, 50 for GIPRCNT values of 0, and 100 for GIPRCNT values of -100.
row,Structure (SMILES),growth
1,Cc1ccc(C2=Nc3c(N)ncnc3NC(c3ccc4c(c3)OCO4)C2)cc1 (stereo not given),59.3% (inactive)
2,Cn1ccc2c3c(ccc21)CC3=O,119% (inactive)
3,Cn1c(-c2ccc(Br)cc2)c(O)c(=O)c2c(F)cccc21,40.2% (inactive)
4,COc1ccc(-c2csc(N(C(=O)N3CCN(c4cc5c(cc4F)c(=O)c(C(=O)O)cn5C4CC4)CC3)c3ccccc3)n2)cc1,2.06% (active)
5,O=CC1(C2(C=O)c3ccccc3-c3ccccc32)c2ccccc2-c2ccccc21,-61% (active)
6,Fc1cccc(CNc2c3ccccc3nc3ccccc23)c1F,39.2% (inactive)
7,CN(C)C1CCN(Cc2ccc(NC(=O)c3cncc(C#Cc4cnc(N)c5ncccc45)c3)cc2C(F)(F)F)CC1,63.7% (inactive)
8,CC(C)N1CCN(Cc2ccc3c(NNC(=O)c4ccccc4)nc4cc(F)ccc4n23)CC1,6.12% (active)
9,CC1(C)CC[C@]2(c3nnc(-c4ccncc4)o3)CC[C@H]3C(=CC[C@H]4[C@@]3(C)CC[C@H]3C(C)(C)C(=O)CC[C@]43C)[C@@H]2C1,57.4% (inactive)
10,C#CCOc1ccc2ncnc(Nc3cccc(NC(=O)C=C)c3)c2c1,62.5% (inactive)
11,O=S(=O)(Nc1cc(Br)c(O)c2ccccc12)c1ccc(F)cc1,0.868% (active)
12,N#CC1=C(c2ccc(Cl)cc2)Nc2c(c(-c3ccc(Cl)cc3)nn2-c2ccccc2)C12C(=O)Nc1ccc(Cl)cc12 (stereo not given),41.5% (inactive)
13,COc1cc(NC(C)CCCNC(C)C)c2ncccc2c1OC (stereo not given),83.5% (inactive)
14,C[C@]12C=CC(=O)C=C1CCC1C2[C@@H](O)C[C@@]2(C)C1CC[C@]2(O)C(=O)COC(=O)CCC(=O)O (stereo not given in full),102% (inactive)
15,CN1CCN(c2ccc(NC(=O)c3cncnc3Nc3ccc(OCc4ccccn4)c(Cl)c3)cc2)CC1,-22.1% (active)
16,COc1ccc2cc(-c3ccc(NC(C)=O)c(=O)o3)ccc2c1,104% (inactive)
17,CC(=O)Nc1nc2ccc(NS(=O)(=O)c3cccc4c(N(C)C)cccc34)cc2[nH]1,53.6% (inactive)
18,O=C1c2c(c3c4ccc(Br)cc4oc3c3[nH]c4ccccc4c23)C(=O)N1O,6.55% (active)
19,COc1ccc(NC(=O)c2sc3nc(C)c(C(=O)/C=C/c4cccc(OC)c4)cc3c2N)cc1,-73.1% (active)
20,O=C1Nc2ccccc2/C1=C\c1nc(-c2ccccc2)n2ccccc12,84.6% (inactive)

row,Structure (SMILES),growth
1,Cc1ccc(S(=O)(=O)N2CCCC2CO)cc1 (stereo not given),86.3% (inactive)
2,Cc1cccnc1NC(=S)Nc1ncccc1C,107% (inactive)
3,C/C(=C(/c1ccc(Cl)cc1)c1ccc(OCCN2CCCC2)cc1)c1ccc(Cl)cc1,78% (inactive)
4,C=CCn1c(SCC(=O)Nc2ccc(C(=O)/C=C/c3ccc(Cl)cc3)cc2)nnc1-c1cc(-c2ccc(S(N)(=O)=O)cc2)nc2ccccc12,92.3% (inactive)
5,O=C(CI)NC1Oc2ccccc2-c2oc(=O)c(-c3ccccc3)cc21 (stereo not given),-82.8% (active)
6,C=CCn1c(SCC(=O)NCc2cc(C)c(O)c(C)c2)nc2ccc(Cl)cc2c1=O,100% (inactive)
7,O=C(CCCCCCN1CC(=O)N2[C@H](c3cc(Br)cs3)c3[nH]c4ccccc4c3C[C@H]2C1=O)NO,8.65% (active)
8,COc1ccc(/C(C)=C(/c2ccc(OCCCN(C)C)cc2)c2ccc(OC(=O)Cc3ccccc3)cc2)cc1,-5.23% (active)
9,CCOC(=O)c1nc(Nc2ccc(NC(=O)Nc3ccc(F)cc3)cc2)c2ccccc2n1,90.9% (inactive)
10,CCSc1nc(NC)c2cc(-c3ccc(C(F)(F)F)cc3)ccc2n1,106% (inactive)
11,COc1cc(OC)c2sc(-c3ccc(-n4cncc4-c4ccc(OC)c(OC)c4)cc3)nc2c1,59.1% (inactive)
12,Oc1ccc(CN2CCC(N3CCCCC3)CC2)c2cccnc12,17.8% (inactive)
13,O=C(c1ccc(-c2nc(CSc3nc4ccccc4s3)no2)cc1)N1CCSCC1,55.2% (inactive)
14,CN(C)Cc1ccc(NC(=O)c2cncc(C#Cc3cnc(N)c4ncccc34)c2)cc1F,-65% (active)
15,Cc1ccc(-c2nc(N3CCNCC3)c3oc(-c4ccccc4)nc3n2)cc1,-89.1% (active)
16,OCCOCCN(Cc1ccccn1)Cc1cc(I)cc(I)c1O,62.3% (inactive)
17,CN1C(=O)/C(=C/c2cn(-c3ccccc3)nc2-c2ccccc2)SC1=S,89.6% (inactive)
18,CCCC(=O)NC(c1ccc2c(c1)OCO2)c1ccc2cccnc2c1O (stereo not given),12% (inactive)
19,COc1ccc(-c2nn(-c3ccccc3)cc2/C=C2/SC(=S)N(C)C2=O)cc1,77.1% (inactive)
20,N=C(N)c1ccc(-c2ccc(-c3ccc(Cl)cc3)s2)nc1,-89% (active)
